The sample as a whole holds a higher share of hits than the screen did.
CHX counter: counter-screen for Shiga toxin inhibitors: cycloheximide protein synthesis inhibition | AID 2314 | 12% of 300,000 active | cell reporter, cycloheximide protein synthesis inhibition counterscreen | max response, %; in the data active = max response mostly above about 13%, no sharp cut-off; inactive = mostly below about 14%; note: read at 38.3 µM for the half of the compounds with a filed dose; 0% is about no effect
AmpC no deterg: inhibitors of E. coli AmpC beta-lactamase without detergent; P00811; AmpC nitrocefin hydrolysis, absorbance 480 nm, 0.0001% Triton; Potency, µM (top dose mostly 57.1 µM), without a hit: top-dose activity change, negative = inhibition, actives largely listed as inhibitors; 0.52% of 330,000 active; active = well fitted curve in the direction sought with a large enough effect; inconclusive = small, poorly fitted or top-dose-only effect, or another doubt; inactive = no such curve, though single readings can be large; an effect the other way counts as inactive or inconclusive;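 note: potency is the fitted concentration of half-maximal effect; plate controls were no compound for no effect and no enzyme for full effect; nearly all actives have a fitted effect of over 20% in size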
Target sequence (P00811 whole entry, looked up): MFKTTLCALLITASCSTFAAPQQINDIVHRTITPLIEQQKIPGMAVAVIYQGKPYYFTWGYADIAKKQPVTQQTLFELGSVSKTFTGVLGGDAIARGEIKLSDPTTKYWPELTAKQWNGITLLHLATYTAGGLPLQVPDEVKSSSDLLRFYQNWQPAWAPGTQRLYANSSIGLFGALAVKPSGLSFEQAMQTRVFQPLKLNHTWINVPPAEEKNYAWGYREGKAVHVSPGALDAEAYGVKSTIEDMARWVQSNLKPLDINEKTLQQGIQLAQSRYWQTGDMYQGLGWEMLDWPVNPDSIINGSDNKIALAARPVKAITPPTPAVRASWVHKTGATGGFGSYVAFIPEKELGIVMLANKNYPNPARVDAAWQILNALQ
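AmpC (5.3 nM in the dispensed reagent) in 20 mM phosphate pH 7.0 with 0.01% (detergent screen) or 0.0001% Triton X-100 was preincubated with compounds for 15 min at room temperature. Nitrocefin was then added from an 800 uM solution, and hydrolysis was followed at 480 nm.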
NS1 inh: inhibitors of influenza NS1 protein function. Potency, µM (highest dose often 46.1 µM), for inactives: at the top dose activity, positive = more growth. 0.4% of 270,000 active; note: potency is the fitted concentration of half-maximal effect; actives are rising curves; nearly all actives have a fitted effect of over 50% in size
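Recovery from NS1-induced slow growth read by OD600 in budding yeast switched to galactose assay medium (pH 6.0, -URA) at 1:100 dilution. Compound 23 nl per well; the matching strain lacking NS1 serves as control.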
AmpC inh detg: inhibitors of E. coli AmpC beta-lactamase with detergent; P00811; AmpC hydrolysis of nitrocefin, absorbance 480 nm, 0.01% Triton; Potency, µM (titrated, usually from 114 µM), for inactives: at the highest dose activity change, negative = inhibition, actives largely listed as inhibitors; 0.041% of 370,000 active; active = well fitted curve in the direction sought with a large enough effect; inconclusive = small, poorly fitted or top-dose-only effect, or another doubt; inactive = no such curve, though single readings can be large; an effect the other way counts as inactive or inconclusive;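 note: potency is the fitted concentration of half-maximal effect; 0% = no-compound wells and -100% = no-enzyme wells; nearly all actives have a fitted effect of over 25% in size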
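20 mM phosphate pH 7.0 + 0.01% (detergent screen) or 0.0001% Triton X-100; 5.3 nM AmpC reagent; cpd preinc 15 min RT; nitrocefin (800 uM stock) to start; A480 q20 s × 4 min; Activity was normalised to no-enzyme and no-compound control wells.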
Shiga inhibitor: blocks Shiga toxin action in Vero cells | inhibition, % at 38.7 µM | Vero cells, Shiga toxin protein synthesis inhibition reporter | 9.2% of 290,000 active; in the data active = inhibition mostly above about 28%, no sharp cut-off; inactive = mostly below about 43%; note: 0% is about no effect
Flu NS1 inh: influenza NS1 function inhibition validation; activity change, negative = inhibition, % at 32.9 µM; shares compounds with NS1 inh; 1,400 tested, under 10 active; influenza NS1 function cell assay, 15-point titration; note: 0% is about no effect
Numbers without * were called inactive; ? = inconclusive; · = no result given. Unless noted, calls come from the whole dose curve.

SMILES	CHX counter	AmpC no deterg	NS1 inh	AmpC inh detg	Shiga inhibitor	Flu NS1 inh
Cc1nc2sc(C(=O)N(C)Cc3ccccc3)c(NC(=O)c3ccccc3)c2c(C)c1Cl	·	·	·	1.7%	·	·
COc1ccccc1NCC(=O)N/N=C/c1cccnc1	12.9	0.5%	3.16µM*	1.0%	3.8	32.2
CN1CC(=O)N(CC(=O)Nc2cccc(C#N)c2)c2ccccc2C1=O	·	·	·	-1.8%	·	·
CCC(C)NC(=O)CN(c1cc(Cl)cc(Cl)c1)S(C)(=O)=O (stereo unspecified)	-0.3	-5.2%	1.6%	-1.4%	-9.1	·
O=C(O)c1ccc(C=C(c2nc3ccccc3s2)c2nc3ccccc3s2)cc1	7.5	-23.0%	·	-0.9%	-2.5	·
c1ccc(-c2nc3ccccc3[nH]2)nc1	72.2*	11.6%	4.47µM*	-21.5%	117.0*	?
COc1cc2nc(N3CCN(C(=O)OCc4ccccc4)C(C(=O)NC(C)(C)C)C3)nc(N)c2cc1OC (stereo unspecified)	·	·	11.1%	·	·	·
Cc1ccc(NC(=S)N2CCN(Cc3ccccc3)CC2)c(C)c1	7.5	32.3%	?	-10.8%	18.9	-16.0
O=c1[nH]c(/C=C/c2ccccc2[N+](=O)[O-])nc2ccccc12	9.1	-6.6%	-5.4%	1.1%	-6.9	·
c1ccc(SCc2cn3cccnc3n2)nc1	13.7	-27.0%	-4.8%	5.6%	12.7	·
Cc1ccc2nc(N3CCN(C)CC3)c(C#N)cc2c1	33.0*	-0.6%	6.31µM*	-1.1%	53.0	-0.3
COC(=O)Cc1cc(=O)n(-c2ccccc2)[nH]1	1.1	-17.8%	8.91µM*	?	-10.4	36.9
CCOc1cc(CNC(=O)CN2CCSc3ccccc32)cc(OCC)c1OCC	·	·	·	12.8%	·	·
Cc1ccc(-n2c(O)c(/C=N/Nc3ccc(S(=O)(=O)N4CCOCC4)cc3[N+](=O)[O-])c3ccccc3c2=O)c(C)c1	-2.0	-9.7%	2.51µM*	?	20.2	34.3
CCNc1nc(NCC)n2c(SCC(=O)O)nnc2n1	-2.7	-18.9%	10µM*	4.5%	-5.5	8.0
COc1ccc(CCNC(=O)c2ccc3c(c2)N(Cc2ccc(C)cc2)CCS3)cc1OC	-1.6	8.0%	7.94µM*	1.4%	12.6	-0.1
COc1ccc(Br)c(/C=N/NC(=O)COc2ccc(-c3ccccc3)cc2)c1	-0.8	·	?	2.7%	7.3	-12.5
CCC(=O)Nc1ccc(C(=O)CSc2nc3ccccc3[nH]2)cc1	3.4	-54.6%	10.0%	?	-3.4	·
Cc1ccc(C)c(OCC(=O)Nc2ccc(S(=O)(=O)Nc3onc(C)c3C)cc2)c1C	·	·	·	5.4%	·	·
O=C(/C=C/c1ccco1)NC(=S)Nc1cc(-c2nc3ccccc3s2)ccc1Cl	57.6*	-55.7%	10µM*	?	94.1*	2.8
O=C(Cc1csc(NC(=O)c2ccccc2)n1)NO	7.9	-9.3%	·	?	-0.9	·
O=C(c1ccccc1)[C@H]1[C@H](c2ccccc2)[C@@]2(N=C(c3ccccc3)OC2=O)C2c3ccccc3C=NN21 (stereo partly specified)	35.0*	-13.9%	2.51µM*	-11.6%	55.1*	-16.8
C/C(=N\NC(=O)c1cccs1)c1cccnc1	17.2	-24.3%	·	0.0%	72.0	·
Cc1nnc(SCC(N)=O)n1CCc1ccccc1	-1.8	-13.8%	5.0%	-7.2%	14.1	·
Nc1ccc(-c2nc3cc(N)ccc3n2CCO)cc1	2.2	-13.1%	7.94µM*	-3.9%	-3.7	2.2
SMILES	CHX counter	AmpC no deterg	NS1 inh	AmpC inh detg	Shiga inhibitor	Flu NS1 inh
NNC(=O)COc1ccc(-c2n[nH]c(C(F)(F)F)c2-c2ccc(Br)cc2)c(O)c1	-2.5	-43.9%	11.2µM*	1.2%	11.3	1.9
O=C(CSc1nc2nccnc2c(=O)n1CCc1c[nH]c2ccccc12)Nc1ccccc1	·	·	·	-5.4%	·	·
Cc1nc2c(c(C)c1CCC(=O)Nc1cccc(C(F)(F)F)c1)c(=O)n(C)c(=O)n2C	·	·	·	16.4%	·	·
CN(C)S(=O)(=O)c1ccc(Cl)c(NC(=O)COC(=O)/C=C/c2ccc(S(=O)(=O)N3CCOCC3)cc2)c1	-4.9	33.4%	20µM*	-5.1%	-6.6	?
O=C(Nc1ccccc1OCc1cc(=O)n2ccccc2n1)c1ccccc1F	·	·	·	11.5%	·	·
COc1ccccc1/C=N/NC(=O)c1cccc2ccccc12	-2.8	-27.7%	4.8%	?	·	·
O=C(Nc1ccc2c(c1)CCC2)c1cccc(S(=O)(=O)N2CCN(c3ccccc3)CC2)c1	-0.7	-22.9%	12.6µM*	-5.7%	-1.9	-17.8
Cc1cc(C)cc(NC(=O)CSc2nc3c(oc4ccccc43)c(=O)n2-c2ccccc2)c1	0.8	-0.7%	5.01µM*	?	-13.0	?
Fc1ccccc1N1CCN(C2CCN(Cc3c[nH]c4ccccc34)CC2)CC1	24.2	8.4%	25.1µM*	-20.3%	15.8	-16.5
O=S(=O)(c1ccc2ccccc2c1)N1CCN(C(=S)Nc2ccc(F)cc2)CC1	1.7	-25.7%	11.2µM*	-8.7%	-3.8	-15.3
COCCCNC(=O)CCCn1c(=O)c2cccn2c2cccnc21	·	·	·	2.1%	·	·
Cc1c(C(=O)N2CCN(Cc3ccc4c(c3)OCO4)CC2)sc2ncnc(N3CCN(c4ccccc4)CC3)c12	-1.1	105.7%	2.51µM*	-7.1%	-7.4	?
Cc1ccc(Cn2nnc3c(=O)[nH]c(C4CCN(S(=O)(=O)c5ccc(F)cc5)CC4)nc32)cc1	3.4	9.0%	12.6µM*	?	5.8	4.1
O=c1[nH]c(C2CCCN(S(=O)(=O)c3ccccc3)C2)nc2c1nnn2Cc1ccccc1Br (stereo unspecified)	0.7	1.0%	7.08µM*	?	-10.8	?
Cc1cccc2cc(/C=N/NC(=O)c3ccncc3)c(Cl)nc12	1.5	-10.4%	-30.6%	?	10.2	·
COC(=O)c1ccccc1NC(=S)N(Cc1ccc2c(c1)OCO2)Cc1cc2cc(C)ccc2[nH]c1=O	-0.9	-29.4%	11.2µM*	-11.2%	-4.4	?
CC(C)C1NC(=O)[C@H](CCCCN)NC(=O)[C@@H](Cc2c[nH]c3ccccc23)NC(=O)[C@H](Cc2ccc(O)cc2)NC(=O)[C@H](C)N(C)C(=O)[C@H](Cc2ccccc2)NC1=O (stereo partly specified)	·	·	29.9%	·	·	·
Cc1cc(/C=C(/C#N)C(=O)O)c(C)n1-c1cccc2ccccc12	-3.2	-27.8%	-63.4%	-1.4%	21.4	·
Cc1ccc(C(=O)CSc2ccc(-c3ccccc3)nn2)cc1	9.7	-24.9%	-1.2%	?	9.3	·
COc1ccccc1NS(=O)(=O)c1ccc(C)c(NC(=O)c2ccc(S(=O)(=O)N3CCCCCC3)cc2)c1	1.2	-21.7%	20µM*	2.2%	8.6	7.4
O=C(NC1CCCc2ccccc21)c1cccc(S(=O)(=O)N2CCN(c3ccccc3)CC2)c1 (stereo unspecified)	-1.3	-12.9%	11.2µM*	-3.9%	-14.7	5.6
O=C(Nc1nnc(SCc2ccc(F)cc2)s1)C1Cc2ccccc2CN1C(=O)c1ccco1 (stereo unspecified)	9.5	-35.8%	7.94µM*	-0.1%	3.6	6.0
CCn1nc(C(=O)OCc2cccc(S(=O)(=O)N(C)C)c2)c2ccccc2c1=O	-0.6	-9.5%	?	-2.9%	-5.7	?
Cc1cc(NC(=O)c2ccccc2)ncc1NC(=O)c1ccco1	18.0*	-3.1%	?	-0.9%	87.4*	-23.5

Screening data from PubChem BioAssay.
